Assay outcomes (PubChem)
TGFb inhibitor = blocks TGF-b signaling | hit rate 1.2% among 410,000 | Potency, µM (highest dose often 46.1 µM), for the others: at the top dose activity, negative = inhibition, actives largely listed as inhibitors | HepG2 CAGA-GFP TGF-b/SMAD3 reporter, GFP fluorescence, 18 h; TGF-beta stimulated, 500 pg/mL final; note: % is set by controls: 0 for no effect and ±100 for the full control effect; nearly all actives have a fitted effect of over 65% in size
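Cell-based qHTS in HEPG2 carrying a CAGA-GFP Smad reporter; compounds added before 500 pg/mL final TGF-beta, 18 h incubation at 37 degrees C, GFP fluorescence quantified per cell by imaging cytometry.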
KB-3-1 cytotox = KB-3-1 parental cell cytotoxicity; hit rate 1.4% among 400,000; Potency, µM (doses to about 46.1 µM), actives largely listed as cytotoxic; AID 1347075; KB-3-1 viability, CellTiter-Glo ATP luminescence, 72 h; note: % is set by controls: 0 for no effect and ±100 for the full control effect; nearly all actives have a fitted effect of over 60% in size
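Here the drug-naive KB-3-1 line serves as comparator for MDR sub-line selectivity; cells received compound titrations, 72 h at 37 °C, then CellTiter-Glo readout.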
HepG2 tox = counter-screen for TGF-b inhibitors: cytotoxicity in HepG2 cells; hit rate 0.76% among 410,000; AID 588856; Potency, µM (highest dose often 46.1 µM), for the others: at the highest dose activity change, negative = cytotoxicity, most hits filed as cytotoxic; HepG2 CAGA-GFP viability, ATP luminescence, 18 h
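HepG2 CAGA-GFP cells (1000/well, DMEM with 1% FBS) received compound, then TGF-beta at 500 pg/mL final, and were incubated 18 hours at 37 degrees C. Viability was read by CellTiter-Glo luminescence. Media-only wells were set as complete cell-killing and DMSO as no toxicity.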
HT1080-NT tox = kills 2HG-producing HT-1080-NT fibrosarcoma cells | HT-1080-NT fibrosarcoma viability, CellTiter-Glo ATP luminescence, 48 h | Potency, µM (highest dose often 46.1 µM), without a hit: top-dose activity, negative = less viability, usual class: cytotoxic | hit rate 1.6% among 360,000 | AID 686970;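 note: NT is the 2HG producing partner of a matched IDH1 knockdown line; 0% = DMSO-treated cells and -100% = media-only wells without cells; nearly all actives have a fitted effect of over 55% in size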
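Luminescent CellTiter-Glo readout after 48 hours of compound exposure at 37 degrees C defined viability of HT-1080-NT cells. Activity was normalized to DMSO wells and cell-free media wells; concentration-response curves were fitted and assigned curve classes.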
KB-V1 cytotox = KB-V1 MDR subline cytotoxicity; KB-V1 MDR cells viability, CellTiter-Glo, 72 h; Potency, µM (series often up to 46.1 µM), most hits filed as cytotoxic; hit rate 3.4% among 400,000; AID 1347076; note: % is set by controls: 0 for no effect and ±100 for the full control effect; nearly all actives have a fitted effect of over 60% in size
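Potencies derive from concentration-effect curves fitted to normalized luminescence (CellTiter-Glo) of KB-V1 cells treated for 72 h at 37 degrees C in phenol-red-free DMEM containing 10% FBS.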
HT1080 IDH1KD tx = toxicity to HT-1080 IDH1 knockdown cells (counter line) | HT-1080 IDH1 knockdown viability, ATP luminescence, 48 h | Potency, µM (series often up to 46.1 µM), for inactives: at the top dose activity, negative = toxicity, hits mostly cytotoxic | hit rate 2% among 360,000 | AID 686971;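 note: 0% = DMSO wells and -100% = cell-free medium wells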
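% activity derives from luminescence (CellTiter-Glo), normalised to DMSO and no-cell wells. HT-1080-IDH1KD cells, 750/well, had 48 h compound exposure at 37 °C.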
An asterisk follows results filed as active; i = inactive; u = inconclusive; x = no result shown; ! = not confirmed by another sample; [ ] = dose if it differs, or a comment. Only some compounds are listed: those with a hit (about 6.6% of all), similar ones and a draw of the others. Calls come from the whole dose curve; as a rule, active = well fitted curve in the direction sought with a large enough effect; inconclusive = small, poorly fitted or top-dose-only effect, or another doubt; inactive = no such curve, though single readings can be large; an effect the other way counts as inactive or inconclusive. Potency is the fitted concentration of half-maximal effect.

SMILES	TGFb inhibitor	KB-3-1 cytotox	HepG2 tox	HT1080-NT tox	KB-V1 cytotox	HT1080 IDH1KD tx
COc1ccccc1CNC(=O)Cc1c(C)c2c(cc(C)c3c(C)coc32)oc1=O	-1%	x	1%	x	x	x
O=C(NCCCN1CCOCC1)c1ccc(Sc2ccccc2Cl)c([N+](=O)[O-])c1	-24%	u	-4%	2%	13µM*	-9%
CSc1ccc(CN2CCN(Cc3ccc([N+](=O)[O-])cc3)CC2)cc1	0%	u	-2%	u	2.1µM*	-29%
Cc1ccc(NC(=O)Cn2nc(-c3ccccc3)nc(Cc3ccc(Cl)cc3)c2=O)cc1	1%	x	5%	x	x	x
O=C(Nc1nc(=O)c2ccccc2s1)c1ccc(F)cc1	u	i	-32%	16µM*	i	1.4µM*
O=C(N/N=C/c1ccc[nH]1)c1ccccc1OCc1ccc(F)cc1	-2%	i	25%	0%	i	-1%
CCN(CC)CCCN(C(=O)c1ccco1)c1nc(-c2ccc(Cl)cc2)cs1	u	i	-66%	23µM*	i	15µM*
Cc1ccccc1C(=O)/C(C#N)=N/Nc1c(C)n(C)n(-c2ccccc2)c1=O	u	i	-5%	-26%	0.46µM*	u
COC(=O)c1ccc(NC(=O)c2cc(-c3ccncc3)nc3ccccc23)cc1	-9%	23µM*	-19%	u	i	u
COc1ccc(C(CC(=O)NCc2ccccc2Cl)N2Cc3ccccc3C2=O)cc1OC (stereo not drawn)	-9%	i	-15%	x	i	x
CCN(C(=O)Cn1c(C(=O)OC)cc2sc(Cl)cc21)c1cccc(C)c1	-3%	i	-15%	x	i	x
CN(CC(=O)Nc1ccc(Cl)c(C(F)(F)F)c1)C(=O)c1ccc(N2CCOCC2)c([N+](=O)[O-])c1	u	i	-24%	23µM*	i	u
CCCN(CCC)CCNC(=O)C1CCN(Cc2nc(-c3ccc(Cl)cc3)oc2C)CC1	7%	23µM*	-28%	-18%	u	-22%
COc1cc(/C=C(\C#N)C(=O)NCC2CCCO2)ccc1OCC(N)=O (stereo not drawn)	-3%	i	10µM*	-4%	i	20%
Nc1ncccc1OCc1cccc(C(F)(F)F)c1	-21%	u	-6%	-6%	u	-7%
CCc1cn(C2CC(O)C(CO)O2)c(=O)[nH]c1=O (stereo not drawn)	14%	4.6µM*	3%	3%	i	7%
CCCN1CCN(c2cccc(Nc3nn4c(=O)c5ccccc5nc4s3)c2)CC1	x	u	x	x	i	x
Cc1ccc(NC(=O)C2CCCN2S(=O)(=O)c2cccc3cccnc23)cc1C (stereo not drawn)	u	x	-18%	x	x	x
CCOC(=O)c1cccnc1SCC(=O)Nc1ccc(C)cc1C	2%	x	-10%	x	x	x
Cc1ccc(C2=NN(C(=O)CSc3nccn3C)C(c3ccco3)C2)cc1 (stereo not drawn)	-11%	u	-1%	18µM*	9.2µM*	15µM*
CC(=O)c1cccc(Nc2cc(C)nc3nc(-c4ccccc4C)nn23)c1	-3%	i	-15%	x	i	x
CNc1nc(NCc2ccco2)c2ccccc2n1	2.8µM*	u	-39%	x	i	x
COc1ccc(/C=C/c2nc(C#N)c(N3CCC(C(N)=O)CC3)o2)cc1OC	-1%	x	-35%	x	x	x
CN(C)C1=NCCN1CCc1ccc(F)cc1	-9%	i	0%	8%	i	9%
CCOc1cc(C#N)c(NC(=O)c2ccco2)cc1OCC	2%	6.5µM*	-15%	u	u	u
